Bioassay records from PubChem BioAssay.
In the library only some 1.2% were active in any assay of this set; here they are far more common.
RGS16-Gao = modulates binding between human RGS16 and Galphao; O15492+P09471; bead-based flow cytometry RGS16-Galphao binding, fluorescence; actives lie on both sides; binding response (% of control), % at 10 µM; 220,000 compounds, 0.38% hits; AID 1441;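 also: Galphao activated by GDP with aluminum fluoride before binding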
RGS8-Gao reg = human RGS8-Galphao interaction regulation; P09471; multiplexed bead flow cytometry, RGS8-Galphao binding; actives lie on both sides; response (percent of control binding), % at 10 µM; 220,000 compounds, 0.34% hits; AID 1423; in the data active = response below about 60% or above about 140%; inactive = in between;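 also: Galphao activated as the GDP aluminium fluoride complex binding bead-coupled RGS8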
Target sequence (P09471 whole entry, looked up): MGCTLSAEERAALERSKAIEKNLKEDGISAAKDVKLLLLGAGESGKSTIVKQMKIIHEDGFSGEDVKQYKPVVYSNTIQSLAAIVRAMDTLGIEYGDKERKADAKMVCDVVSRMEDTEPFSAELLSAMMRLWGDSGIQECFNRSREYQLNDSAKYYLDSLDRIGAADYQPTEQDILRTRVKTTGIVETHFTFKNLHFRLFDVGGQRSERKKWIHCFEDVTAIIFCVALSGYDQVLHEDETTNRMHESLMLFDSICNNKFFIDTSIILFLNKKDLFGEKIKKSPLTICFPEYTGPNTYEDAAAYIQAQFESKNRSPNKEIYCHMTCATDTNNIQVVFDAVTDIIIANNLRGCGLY
RGS4-Gao reg = modulates binding of RGS4 to human Galphao. P09471. Multiplexed bead flow cytometry; actives lie on both sides. binding response (% of control), % at 10 µM. 220,000 compounds, 0.33% hits. AID 1415; in the data active = binding response below about 49% or above about 150%; inactive = in between;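 also: fluorescent Galphao activated with aluminum fluoride binding bead-coupled RGS4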
Avidin bead fluor = avidin bead compound fluorescence profile. Avidin beads, compound fluorescence 488/530 nm, flow cytometry; stronger effect = higher value. fluorescence (KMESF) at 10 µM. 220,000 compounds, 0.38% hits. AID 1775; in the data active = fluorescence above about 47
GSH bead fluor = GSH bead compound fluorescence profile; AID 1776; GSH beads flow cytometry, compound fluorescence 488/530 nm; stronger effect = higher value; fluorescence (KMESF) at 10 µM; 190,000 compounds, 0.25% hits; in the data active = fluorescence above about 89;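 also: glutathione beads carrying GST-tagged Bcl family fusion proteins plus one bare bead set; values are compound well signal with DMSO vehicle wells as background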
RGS7-Gao reg = human RGS7-Galphao interaction regulation. P09471. Multiplexed bead flow cytometry, RGS7-Galphao binding; actives lie on both sides. binding response (% of control), % at 10 µM. 220,000 compounds, 0.35% hits. AID 1439; in the data active = binding response below about 49% or above about 150%; inconclusive = no clear call, values can overlap the other calls; inactive = in between;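 also: fluorescent Galphao held in activated GDP-AlF4 state binding bead-coupled RGS7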
RGS-Gao = modulates binding between human RGS4 and Galphao. 1,600 compounds, 99% hits. multiplexed bead flow cytometry, RGS–Galpha-o binding. RGS4–Galpha-o binding response, % at 10 µM. shares compounds with RGS16-Gao;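 also: fluorescently labeled Galpha-o bound to GDP with aluminium fluoride binding biotinylated RGS beads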
Target sequence (P09471 whole entry, looked up): as above
Target sequence (P49798 whole entry, looked up): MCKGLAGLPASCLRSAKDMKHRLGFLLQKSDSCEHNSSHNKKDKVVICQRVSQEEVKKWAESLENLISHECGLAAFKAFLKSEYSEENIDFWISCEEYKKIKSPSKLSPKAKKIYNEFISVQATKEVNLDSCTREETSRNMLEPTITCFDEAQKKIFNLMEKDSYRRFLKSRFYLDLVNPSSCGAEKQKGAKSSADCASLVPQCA
Avidin counter = biotin-avidin bead binding disruption counter-screen; shares compounds with RGS16-Gao; streptavidin beads, fluorescein-biotin binding, flow cytometry; inhibition, % at 10 µM; 1,700 tested, under 10 active;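 active = inhibition above 50%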;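 also: median green fluorescence of gated singlet beads compared with DMSO control wells; 0% = DMSO wells and 100% = complete loss of bead fluorescence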
RGS8-Gao confirm = confirmation of regulators of human RGS8-Galphao interaction. shares compounds with RGS16-Gao. bead-based flow cytometry RGS8-Galphao binding, fluorescence; actives lie on both sides. binding response (% of control), % at 10 µM. 1,700 compounds, 3% hits; in the data active = binding response below about 72% or above about 130%; inactive = in between;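 also: Galphao activated as GDP AlF4 complex before binding bead RGS8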
RGS7-Gao confirm = confirmation of regulators of human RGS7-Galphao interaction; shares compounds with RGS16-Gao; bead-based flow cytometry RGS7-Galphao binding; actives lie on both sides; response (percent of control binding), % at 10 µM; 1,700 compounds, 7.8% hits; in the data active = response below about 75% or above about 130%; inactive = in between;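 also: fluorescent Galphao activated with GDP and aluminum fluoride binding bead-coupled RGS7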
RGS16-Gao single = RGS16-Galphao interaction regulation, single point confirmation | 1,700 compounds, 4% hits | bead-based flow cytometry, RGS16-Galphao binding; actives lie on both sides | response (% of control binding), % at 10 µM | AID 1838 | shares compounds with RGS16-Gao; in the data active = response below about 74% or above about 130%; inactive = in between;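 also: Galphao activated as the GDP aluminium fluoride complex binding bead-coupled RGS16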
RGS4-Gao single = RGS4-Galphao interaction regulation, single point confirmation. shares compounds with RGS16-Gao. RGS4-Galphao binding, multiplexed bead flow cytometry; actives lie on both sides. binding response (% of control), % at 10 µM. 1,700 compounds, 4% hits; in the data active = binding response below about 74% or above about 130%; inactive = in between
RGS19-Gao conf = RGS19-Galphao interaction regulation, single point confirmation; shares compounds with RGS16-Gao; bead-based flow cytometry RGS19-Galphao binding; actives lie on both sides; response (percent of control binding), % at 10 µM; 1,700 compounds, 5% hits; AID 1841; in the data active = response below about 50% or above about 160%; inactive = in between;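 also: 100% = no compound control and 0% = blank background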
* hit, by the source's call; ? = inconclusive; · = no result shown; [ ] = another dose, or the depositor's remark. Unless noted, no rule for the calls is given here.

SMILES | RGS16-Gao | RGS8-Gao reg | RGS4-Gao reg | Avidin bead fluor | GSH bead fluor | RGS7-Gao reg | RGS-Gao | Avidin counter | RGS8-Gao confirm | RGS7-Gao confirm | RGS16-Gao single | RGS4-Gao single | RGS19-Gao conf
CC1(C)NC(=O)N(CC(=O)Nc2nc(-c3ccc(F)cc3)cs2)C1=O | 100 | 94 | 133 | 195* | 5 | 216*[activator] | 133* | 0 | 95 | 69* | 83 | 83 | 49*
CC(Sc1ccc2c(c1)OCCO2)C(=O)Nc1ccc(N2CCOCC2)cc1 (centres undefined) | 98 | 100 | 100 | 8 | 26 | 99 | · | · | · | · | · | · | ·
CCc1cc(=O)[nH]c(-n2[nH]c(-c3ccccc3)cc2=O)n1 | 104 | 102 | 101 | 14 | 13 | 103 | · | · | · | · | · | · | ·
Cc1onc(-c2ccccc2)c1CNS(=O)(=O)c1ccccc1 | 96 | 98 | 100 | 3 | · | ? | · | · | · | · | · | · | ·
Cc1cc(Cl)ccc1N(CC(=O)NCc1ccc2c(c1)OCO2)S(C)(=O)=O | 105 | 102 | 101 | 20 | 12 | 99 | · | · | · | · | · | · | ·
Cc1cc(C)nc(SCc2ccc(C(=O)N/N=C/c3ccco3)cc2)n1 | 96 | 98 | 100 | 9 | 25 | 100 | · | · | · | · | · | · | ·
Cc1[nH]c2ccccc2c1/C=N/NC(=S)NCc1ccccc1 | 159 | 106 | 159*[activator] | 34 | 17 | ? | · | 1 | 110 | 226*[activator] | 146*[activator] | 165*[activator] | 294*[activator]
Cc1cc(N2CCOCC2)nc(N2CCOCC2)n1 | 98 | 99 | 102 | 11 | 23 | ? | · | · | · | · | · | · | ·
CCOC(=O)C(CSCC(=O)c1ccc(Br)cc1)NC(=O)OC(C)(C)C (centres undefined) | 106 | 101 | 101 | 8 | 12 | 104 | · | · | · | · | · | · | ·
CC(C)CCNC(=O)CN(C(=O)CCC(=O)Nc1ccccn1)c1ccc(F)c(Cl)c1 | 101 | 100 | 99 | 12 | 14 | ? | · | · | · | · | · | · | ·
CSCCC(NC(N)=O)C(=O)NCc1ccccc1Cl (centres undefined) | -699* | 95 | 74 | 9 | 10 | 80 | 74* | -3 | 100 | 99 | 98 | 98 | 91
COc1ccc(S(=O)(=O)CCC(=O)Nc2cccc(OC)c2)cc1 | 113 | 103 | 101 | 9 | 16 | 100 | · | · | · | · | · | · | ·
CCOc1ccc(CCNC(=O)C(C)n2nc(C)n3c(cc4occc43)c2=O)cc1OCC (centres undefined) | 99 | 98 | 96 | 8 | 14 | 97 | · | · | · | · | · | · | ·
CC(=O)c1cccc(NS(=O)(=O)c2ccc(N/C=C\C(=O)c3ccc(C)cc3)cc2)c1 | 114 | 90 | 138 | 25 | 12 | 264*[activator] | 138* | · | · | · | · | · | ·
CCOCCN(C(=O)c1ccccc1Cl)c1cccc(C)c1C | 153 | 102 | 165*[activator] | 85* | · | ? | · | 0 | 100 | 99 | 99 | 98 | 88
Cc1nn(-c2cc(N3CCCC3)ccc2[N+](=O)[O-])c(=O)c2ccccc12 | 86 | 96 | 95 | 7 | 33 | 101 | · | · | · | · | · | · | ·
CC(C)(C)c1nc(NCCN2CCOCC2)c2nnn(Cc3ccccc3Cl)c2n1 | 342 | 153*[activator] | 129 | 7 | 55 | 125 | 129* | 10 | 99 | 70* | 92 | 77 | 84
Cc1ccc(C)c(N2CN(Cc3cccnc3)CNC2=S)c1 | 21* | 69 | 93 | 2 | 10 | 98 | 93* | 2 | 104 | 104 | 107 | 104 | 96
CCn1cc(CCC(=O)O)c(C)n1 | 158 | 146*[activator] | 142 | 24 | 15 | 143 | 142* | -1 | 100 | 101 | 101 | 101 | 104
O=C(Nc1cccc(Cl)c1)NC1(C(=O)NCc2cccs2)CCCCC1 | 97 | 92 | 115 | 138* | 25 | 232*[activator] | 115* | -1 | 99 | 98 | 101 | 100 | 94
Cc1[nH]n(-c2ccccc2)c(=S)c1C=Nc1ccc([N+](=O)[O-])cc1 | 9.8* | 74 | 86 | 3 | 7 | 116 | 86* | · | · | · | · | · | ·
Cc1cc(C)c(NS(=O)(=O)c2ccc(NC(=O)/C=C/C(=O)O)cc2)c(C)c1 | 1.1* | 12* | 9.7* | -3 | 9 | -0.2* | · | 1 | 98 | 97 | 98 | 99 | 109
CCN1CCN(c2nc(Nc3ccc(NC(C)=O)cc3)nc(Nc3ccc(NC(C)=O)cc3)n2)CC1 | 104 | 104 | 101 | 7 | · | ? | · | · | · | · | · | · | ·
O=C(c1ccco1)N1CCN(S(=O)(=O)c2ccc(Cl)s2)CC1 | · | · | · | · | 17 | · | · | 1 | 98 | 98 | 98 | 95 | 94
N#Cc1c(-c2ccccc2)nc(N2CCCCCC2)[nH]c1=O | 15* | 82 | 86 | 3 | 52 | 88 | 86* | 0 | 101 | 104 | 104 | 103 | 95
SMILES | RGS16-Gao | RGS8-Gao reg | RGS4-Gao reg | Avidin bead fluor | GSH bead fluor | RGS7-Gao reg | RGS-Gao | Avidin counter | RGS8-Gao confirm | RGS7-Gao confirm | RGS16-Gao single | RGS4-Gao single | RGS19-Gao conf
Cc1cc2nc(-c3ccc(SCc4ccccn4)nc3)[nH]c2cc1C | 103 | 102 | 99 | 19 | 7 | 100 | · | · | · | · | · | · | ·
CC(C)(C)c1ccc(-c2nc(-c3ccncc3)no2)cc1 | 23* | 75 | 81 | 3 | 20 | 89 | 81* | · | · | · | · | · | ·
Cc1ccc(C(=O)COC(=O)c2cc(Cl)nc3ccccc23)cc1C | 805 | 158*[activator] | 130 | 5 | 55 | 118 | 130* | · | · | · | · | · | ·
Cc1ccc2nc(-c3ccc(NC(=O)CNC4CC4)cc3)sc2c1 | 83 | 91 | 108 | 101* | 21 | 217*[activator] | 108* | 0 | 98 | 95 | 97 | 97 | 91
COc1ccc(CC(=O)OCC(=O)NCc2ccccc2Cl)cc1OC | 176*[activator] | 159*[activator] | 160*[activator] | 22 | 15 | 162*[activator] | · | 0 | 104 | 96 | 104 | 97 | 99
COCCCN1CN(Cc2ccccc2)CNC1=S | -3.3* | 72 | 79 | 6 | 15 | 83 | 79* | 0 | 99 | 100 | 101 | 99 | 94
